# According to the supplement of paper PMC4466140:
# B1: unnamed (peptide)
# chain: NPTKSPPPPPSPSTM
# B2: unnamed (peptide)
# chain: MSPLGAPPPPPHKDH
# B3: unnamed (peptide)
# chain: APPLPPTAPPPPSLP
# Target: AgAbp1
# Test: SPOT peptide array binding signal intensity (averaged, normalized) (arbitrary units (background-subtracted, floor 0; scale differs between SH3 domains)); higher = stronger binding of the SH3 domain to the peptide
# Procedure, shortened: (§1)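 Binding signal is given in arbitrary units that differ between domains and is the normalized, background-subtracted spot intensity averaged across replicates. Each GST-SH3 fusion from one of four yeast species was made in E. coli BL21(DE3), purified on glutathione Sepharose and incubated at 10 μg/ml overnight at 4°C on cellulose-bound synthetic 15-mer peptides in which cysteines were replaced by serines. Detection used anti-GST antibody, an HRP anti-mouse secondary and luminol, followed by imaging and Genespotter quantification.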
row,Binder,SPOT peptide array binding signal intensity
1,B1,≤ 0
2,B2,≤ 0

# Target: AgBbc1
# Test: as above
# Procedure, shortened: as §1
row,Binder,SPOT peptide array binding signal intensity
1,B1,≤ 0
2,B2,≤ 0

# Target: AgBem1-D1
# Test: as above
# Procedure, shortened: as §1
row,Binder,SPOT peptide array binding signal intensity
1,B1,26
2,B2,≤ 0

# Target: AgBzz1-D1
# Test: as above
# Procedure, shortened: as §1
row,Binder,SPOT peptide array binding signal intensity
1,B1,126
2,B2,6.5

# Target: AgBzz1-D2
# Test: as above
# Procedure, shortened: as §1
row,Binder,SPOT peptide array binding signal intensity
1,B1,63.5
2,B2,9

# Target: AgCyk3
# Test: as above
# Procedure, shortened: as §1
row,Binder,SPOT peptide array binding signal intensity
1,B1,≤ 0
2,B2,1

# Target: AgFus1
# Test: as above
# Procedure, shortened: as §1
row,Binder,SPOT peptide array binding signal intensity
1,B1,≤ 0
2,B2,1.5

# Target: AgHof1
# Test: as above
# Procedure, shortened: as §1
row,Binder,SPOT peptide array binding signal intensity
1,B1,7
2,B2,≤ 0

# Target: AgHse1
# Test: as above
# Procedure, shortened: as §1
row,Binder,SPOT peptide array binding signal intensity
1,B1,16
2,B2,23

# Target: AgLsb1
# Test: as above
# Procedure, shortened: as §1
row,Binder,SPOT peptide array binding signal intensity
1,B1,1.25
2,B2,≤ 0

# Target: AgLsb4
# Test: as above
# Procedure, shortened: as §1
row,Binder,SPOT peptide array binding signal intensity
1,B1,≤ 0
2,B2,≤ 0

# Target: AgMyo5
# Test: as above
# Procedure, shortened: as §1
row,Binder,SPOT peptide array binding signal intensity
1,B1,232
2,B2,449

# Target: AgNbp2
# Test: as above
# Procedure, shortened: as §1
row,Binder,SPOT peptide array binding signal intensity
1,B1,≤ 0
2,B2,5

# Target: AgRvs167
# Test: as above
# Procedure, shortened: as §1
row,Binder,SPOT peptide array binding signal intensity
1,B1,≤ 0
2,B2,1

# Target: AgSho1
# Test: as above
# Procedure, shortened: as §1
row,Binder,SPOT peptide array binding signal intensity
1,B1,≤ 0
2,B2,4

# Target: AgSla1-D1-D2
# Test: as above
# Procedure, shortened: as §1
row,Binder,SPOT peptide array binding signal intensity
1,B1,≤ 0
2,B2,2

# Target: AgSla1-D3
# Test: as above
# Procedure, shortened: as §1
row,Binder,SPOT peptide array binding signal intensity
1,B1,128
2,B2,≤ 0

# Target: CaAbp1-D1
# Test: as above
# Procedure, shortened: as §1
row,Binder,SPOT peptide array binding signal intensity
1,B1,7
2,B2,≤ 0

# Target: CaAbp1-D2
# Test: as above
# Procedure, shortened: as §1
row,Binder,SPOT peptide array binding signal intensity
1,B1,≤ 0
2,B2,≤ 0

# Target: CaBbc1
# Test: as above
# Procedure, shortened: as §1
row,Binder,SPOT peptide array binding signal intensity
1,B1,≤ 0
2,B2,0.5

# Target: CaBem1-D1
# Test: as above
# Procedure, shortened: as §1
row,Binder,SPOT peptide array binding signal intensity
1,B1,5
2,B2,≤ 0

# Target: CaBzz1-D1
# Test: as above
# Procedure, shortened: as §1
row,Binder,SPOT peptide array binding signal intensity
1,B1,3240
2,B2,10

# Target: CaBzz1-D2
# Test: as above
# Procedure, shortened: as §1
row,Binder,SPOT peptide array binding signal intensity
1,B1,1620
2,B2,3.25

# Target: CaCyk3
# Test: as above
# Procedure, shortened: as §1
row,Binder,SPOT peptide array binding signal intensity
1,B1,7.5
2,B2,≤ 0

# Target: CaFus1
# Test: as above
# Procedure, shortened: as §1
row,Binder,SPOT peptide array binding signal intensity
1,B1,60
2,B2,42

# Target: CaHof1
# Test: as above
# Procedure, shortened: as §1
row,Binder,SPOT peptide array binding signal intensity
1,B1,≤ 0
2,B2,0.75

# Target: CaHse1
# Test: as above
# Procedure, shortened: as §1
row,Binder,SPOT peptide array binding signal intensity
1,B1,4
2,B2,5.75

# Target: CaLsb1
# Test: as above
# Procedure, shortened: as §1
row,Binder,SPOT peptide array binding signal intensity
1,B1,0.5
2,B2,0.75

# Target: CaLsb4
# Test: as above
# Procedure, shortened: as §1
row,Binder,SPOT peptide array binding signal intensity
1,B1,≤ 0
2,B2,≤ 0

# Target: CaMyo5
# Test: as above
# Procedure, shortened: as §1
row,Binder,SPOT peptide array binding signal intensity
1,B1,48
2,B2,46.5

# Target: CaNbp2
# Test: as above
# Procedure, shortened: as §1
row,Binder,SPOT peptide array binding signal intensity
1,B1,45
2,B2,≤ 0
3,B3,7.5

# Target: CaRvs167
# Test: as above
# Procedure, shortened: as §1
row,Binder,SPOT peptide array binding signal intensity
1,B1,0.667
2,B2,0.833
3,B3,0.167

# Target: CaRvs167-3
# Test: as above
# Procedure, shortened: as §1
row,Binder,SPOT peptide array binding signal intensity
1,B1,1
2,B2,≤ 0
3,B3,2.5

# Target: CaSho1
# Test: as above
# Procedure, shortened: as §1
row,Binder,SPOT peptide array binding signal intensity
1,B1,10.5
2,B2,≤ 0
3,B3,8

# Target: CaSla1-D1-D2
# Test: as above
# Procedure, shortened: as §1
row,Binder,SPOT peptide array binding signal intensity
1,B1,49
2,B2,≤ 0
3,B3,≤ 0

# Target: CaSla1-D3
# Test: as above
# Procedure, shortened: as §1
row,Binder,SPOT peptide array binding signal intensity
1,B1,30
2,B2,≤ 0
3,B3,≤ 0

# Target: ScAbp1
# Test: as above
# Procedure, shortened: as §1
row,Binder,SPOT peptide array binding signal intensity
1,B1,≤ 0
2,B2,≤ 0
3,B3,0.5

# Target: ScBbc1
# Test: as above
# Procedure, shortened: as §1
row,Binder,SPOT peptide array binding signal intensity
1,B1,≤ 0
2,B2,≤ 0
3,B3,≤ 0

# Target: ScBem1-D1
# Test: as above
# Procedure, shortened: as §1
row,Binder,SPOT peptide array binding signal intensity
1,B1,≤ 0
2,B2,≤ 0
3,B3,0.5

# Target: ScBzz1-D1
# Test: as above
# Procedure, shortened: as §1
row,Binder,SPOT peptide array binding signal intensity
1,B1,274
2,B2,1.5
3,B3,≤ 0

# Target: ScBzz1-D2
# Test: as above
# Procedure, shortened: as §1
row,Binder,SPOT peptide array binding signal intensity
1,B1,22
2,B2,1
3,B3,≤ 0

# Target: ScCyk3
# Test: as above
# Procedure, shortened: as §1
row,Binder,SPOT peptide array binding signal intensity
1,B1,≤ 0
2,B2,≤ 0
3,B3,2

# Target: ScFus1
# Test: as above
# Procedure, shortened: as §1
row,Binder,SPOT peptide array binding signal intensity
1,B1,≤ 0
2,B2,≤ 0
3,B3,≤ 0

# Target: ScHof1
# Test: as above
# Procedure, shortened: as §1
row,Binder,SPOT peptide array binding signal intensity
1,B1,1
2,B2,≤ 0
3,B3,212

# Target: ScHse1
# Test: as above
# Procedure, shortened: as §1
row,Binder,SPOT peptide array binding signal intensity
1,B1,21.5
2,B2,≤ 0
3,B3,≤ 0

# Target: ScLsb1
# Test: as above
# Procedure, shortened: as §1
row,Binder,SPOT peptide array binding signal intensity
1,B1,≤ 0
2,B2,≤ 0
3,B3,≤ 0

# Target: ScLsb2
# Test: as above
# Procedure, shortened: as §1
row,Binder,SPOT peptide array binding signal intensity
1,B1,≤ 0
2,B2,≤ 0
3,B3,≤ 0

# Target: ScLsb3
# Test: as above
# Procedure, shortened: as §1
row,Binder,SPOT peptide array binding signal intensity
1,B1,≤ 0
2,B2,≤ 0
3,B3,≤ 0

# Target: ScLsb4
# Test: as above
# Procedure, shortened: as §1
row,Binder,SPOT peptide array binding signal intensity
1,B1,≤ 0
2,B2,≤ 0
3,B3,4

# Target: ScMyo3
# Test: as above
# Procedure, shortened: as §1
row,Binder,SPOT peptide array binding signal intensity
1,B1,771
2,B2,700
3,B3,3490

# Target: ScMyo5
# Test: as above
# Procedure, shortened: as §1
row,Binder,SPOT peptide array binding signal intensity
1,B1,343
2,B2,751
3,B3,3170

# Target: ScNbp2
# Test: as above
# Procedure, shortened: as §1
row,Binder,SPOT peptide array binding signal intensity
1,B1,47.5
2,B2,≤ 0
3,B3,0.5

# Target: ScPex13
# Test: as above
# Procedure, shortened: as §1
row,Binder,SPOT peptide array binding signal intensity
1,B1,80
2,B2,≤ 0
3,B3,≤ 0

# Target: ScRvs167
# Test: as above
# Procedure, shortened: as §1
row,Binder,SPOT peptide array binding signal intensity
1,B1,≤ 0
2,B2,2
3,B3,≤ 0

# Target: ScSho1
# Test: as above
# Procedure, shortened: as §1
row,Binder,SPOT peptide array binding signal intensity
1,B1,18
2,B2,≤ 0
3,B3,≤ 0

# Target: ScSla1-D1-D2
# Test: as above
# Procedure, shortened: as §1
row,Binder,SPOT peptide array binding signal intensity
1,B1,≤ 0
2,B2,≤ 0
3,B3,≤ 0

# Target: ScSla1-D3
# Test: as above
# Procedure, shortened: as §1
row,Binder,SPOT peptide array binding signal intensity
1,B1,11.5
2,B2,≤ 0
3,B3,0.5

# Target: SpAbp1-D1
# Test: as above
# Procedure, shortened: as §1
row,Binder,SPOT peptide array binding signal intensity
1,B1,≤ 0
2,B2,≤ 0
3,B3,≤ 0

# Target: SpBbc1
# Test: as above
# Procedure, shortened: as §1
row,Binder,SPOT peptide array binding signal intensity
1,B1,≤ 0
2,B2,≤ 0
3,B3,1

# Target: SpBzz1-D1
# Test: as above
# Procedure, shortened: as §1
row,Binder,SPOT peptide array binding signal intensity
1,B1,548
2,B2,324
3,B3,525

# Target: SpBzz1-D2
# Test: as above
# Procedure, shortened: as §1
row,Binder,SPOT peptide array binding signal intensity
1,B1,7.25
2,B2,≤ 0
3,B3,≤ 0

# Target: SpCyk3
# Test: as above
# Procedure, shortened: as §1
row,Binder,SPOT peptide array binding signal intensity
1,B1,4
2,B2,≤ 0
3,B3,1

# Target: SpHof1
# Test: as above
# Procedure, shortened: as §1
row,Binder,SPOT peptide array binding signal intensity
1,B1,1.25
2,B2,1
3,B3,≤ 0

# Target: SpHof1-2
# Test: as above
# Procedure, shortened: as §1
row,Binder,SPOT peptide array binding signal intensity
1,B1,4
2,B2,≤ 0
3,B3,4

# Target: SpHof1-3
# Test: as above
# Procedure, shortened: as §1
row,Binder,SPOT peptide array binding signal intensity
1,B1,0.5
2,B2,0.5
3,B3,0.5

# Target: SpHse1
# Test: as above
# Procedure, shortened: as §1
row,Binder,SPOT peptide array binding signal intensity
1,B1,94
2,B2,≤ 0
3,B3,10.5

# Target: SpLsb1
# Test: as above
# Procedure, shortened: as §1
row,Binder,SPOT peptide array binding signal intensity
1,B1,1
2,B2,≤ 0
3,B3,≤ 0

# Target: SpLsb4
# Test: as above
# Procedure, shortened: as §1
row,Binder,SPOT peptide array binding signal intensity
1,B1,≤ 0
2,B2,≤ 0
3,B3,≤ 0

# Target: SpMyo1
# Test: as above
# Procedure, shortened: as §1
row,Binder,SPOT peptide array binding signal intensity
1,B1,468
2,B2,1060
3,B3,2050

# Target: SpNbp2
# Test: as above
# Procedure, shortened: as §1
row,Binder,SPOT peptide array binding signal intensity
1,B1,≤ 0
2,B2,≤ 0
3,B3,6.5

# Target: SpPex13
# Test: as above
# Procedure, shortened: as §1
row,Binder,SPOT peptide array binding signal intensity
1,B1,≤ 0
2,B2,≤ 0
3,B3,≤ 0

# Target: SpRvs167
# Test: as above
# Procedure, shortened: as §1
row,Binder,SPOT peptide array binding signal intensity
1,B1,2
2,B2,12.7
3,B3,24.3

# Target: SpSla1-D1-D2
# Test: as above
# Procedure, shortened: as §1
row,Binder,SPOT peptide array binding signal intensity
1,B1,≤ 0
2,B2,≤ 0
3,B3,≤ 0

# Target: SpSla1-D3
# Test: as above
# Procedure, shortened: as §1
row,Binder,SPOT peptide array binding signal intensity
1,B1,≤ 0
2,B2,≤ 0
3,B3,≤ 0
